# HCMV inh: human cytomegalovirus inhibition | AID 1259415 | activity change, negative = inhibition, % at 57.5 µM | 410,000 tested, 4.5% active | HFF cells, HCMV-luciferase reporter, 72 h; active compounds read low; in the data active = activity change below about -60%; inconclusive = no clear call, values can overlap the other calls; inactive = above about -39%
#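 Screen run at 2 compound doses on HFFs infected with reporter HCMV, MOI 1 PFU/cell. Luciferase activity from cell lysates at 72 h post infection gave inhibition relative to buffer-only and Salinomycin wells.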
# HCV inhibitor: inhibitors of hepatitis C virus infection; Huh7.5.1 HCVcc-Cre infection, luciferase reporter, 44 h; Potency, µM (titrated, usually from 41.8 µM), for inactives: top-dose activity change, negative = inhibition, most hits filed as inhibitors; 340,000 tested, 3.4% active; AID 651820; note: potency is the fitted concentration of half-maximal effect
#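 HCVcc-Cre virus at an moi near 0.5 was added right after compound to cells cultured 4 h from seeding (1,000 cells/well). Luciferase activity was determined 44 h later, 15 min after substrate addition at RT.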
# AmpC detergent: inhibitors of E. coli AmpC beta-lactamase with detergent; P00811; AmpC hydrolysis of nitrocefin, absorbance 480 nm, 0.01% Triton; Potency, µM (top dose mostly 114 µM), for the others: at the top dose activity change, negative = inhibition, hits mostly inhibitors; 370,000 tested, 0.041% active;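 note: potency is the fitted concentration of half-maximal effect; 0% = no-compound wells and -100% = no-enzyme wells; nearly all actives have a fitted effect of over 25% in size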
# Target sequence (P00811 whole entry, looked up): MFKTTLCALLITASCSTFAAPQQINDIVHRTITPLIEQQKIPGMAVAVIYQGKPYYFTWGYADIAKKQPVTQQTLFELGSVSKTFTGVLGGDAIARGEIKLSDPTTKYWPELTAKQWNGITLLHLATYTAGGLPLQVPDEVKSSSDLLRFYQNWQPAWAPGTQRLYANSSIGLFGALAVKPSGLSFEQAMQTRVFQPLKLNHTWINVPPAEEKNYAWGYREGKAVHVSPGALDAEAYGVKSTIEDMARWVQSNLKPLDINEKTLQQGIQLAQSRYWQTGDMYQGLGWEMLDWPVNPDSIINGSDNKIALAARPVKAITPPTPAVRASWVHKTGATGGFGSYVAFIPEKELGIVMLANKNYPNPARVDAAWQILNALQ
#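 20 mM phosphate pH 7.0 + 0.01% (detergent screen) or 0.0001% Triton X-100; 5.3 nM AmpC reagent; cpd preinc 15 min RT; nitrocefin (800 uM stock) to start; A480 q20 s × 4 min; Activity was normalised to no-enzyme and no-compound control wells.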
# FMDV inh: blocks foot and mouth disease virus; AID 1159524; Potency, µM (series often up to 57.9 µM), for the others: at the top dose activity change, negative = inhibition, usual class: inhibitors; FMDV antiviral cell-based qHTS; 410,000 tested, 1.2% active; calls by dose curve; tested in HEK293T cells; note: read-out not given here; potency is the fitted concentration of half-maximal effect; nearly all actives have a fitted effect of over 45% in size
# AmpC inh no detg: inhibitors of E. coli AmpC beta-lactamase without detergent. AmpC nitrocefin hydrolysis, absorbance 480 nm, 0.0001% Triton. P00811. 330,000 tested, 0.52% active. Potency, µM (titrated, usually from 57.1 µM), without a hit: at the top dose activity change, negative = inhibition, usual class: inhibitors;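 note: potency is the fitted concentration of half-maximal effect; plate controls were no compound for no effect and no enzyme for full effect; nearly all actives have a fitted effect of over 20% in size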
#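 20 mM phosphate pH 7.0 + 0.01% (detergent screen) or 0.0001% Triton X-100; 5.3 nM AmpC reagent; cpd preinc 15 min RT; nitrocefin (800 uM stock) to start; A480 q20 s × 4 min; Activity was normalised to no-enzyme and no-compound control wells.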
# Starred values were filed as active, the others as inactive; ? = inconclusive; / = no result given. Compounds with a hit are over-represented: about 7.3% of the library has one in this group of screens. Unless noted, calls come from the whole dose curve; as a rule, active = well fitted curve in the direction sought with a large enough effect; inconclusive = small, poorly fitted or top-dose-only effect, or another doubt; inactive = no such curve, though single readings can be large; an effect the other way counts as inactive or inconclusive. Unless noted, % is set by controls: 0 for no effect and ±100 for the full control effect.
SMILES,HCMV inh,HCV inhibitor,AmpC detergent,FMDV inh,AmpC inh no detg
COc1ccc(C(=O)OC(C)C(=O)NC2CCCCC2C)cc1S(=O)(=O)N1CCOCC1 (stereo not drawn),-98*,9%,-5%,-7%,33%
COc1cccc(N2CCN(C(=O)CCCCCNc3nc(=S)[nH]c4ccccc34)CC2)c1,-62*,11µM*,-7%,25µM*,-24%
COc1cc2c(C(=O)N3CCN(C)CC3)c(C)n(C)c2cc1Br,3,-16%,-3%,0%,11%
COc1ccc(CCn2c(=O)c3cccnc3n(CC(=O)Nc3c(C)cc(C)cc3C)c2=O)cc1OC,3,/,19%,-18%,/
CCOC(=O)c1ccc(Nc2cc(C)nc(-c3ccccc3)n2)cc1,-76*,?,-4%,-22%,23%
CC(C)(C)c1ccc(C(=O)NCCc2csc(-c3ccc(Cl)cc3)n2)cc1,-11,/,21%,-13%,/
CC1CC2OC2CC1COC(=O)C1CC2OC2CC1C (stereo not drawn),-21,-5%,/,-14%,/
Cc1ccc(-c2noc(CCC(=O)NCC3CCN(Cc4cccc(C)c4)CC3)n2)cc1,?,1.1µM*,-8%,?,104%
CCOC(=O)c1c(C=O)c(C)n(Cc2ccc(C)cc2)c1C,-1,3.2µM*,6%,?,35%
O=C(N/N=C/c1cc(Br)c(O)c(Br)c1O)c1cccnc1,5,?,5%,-3%,-18%
CCN(C(=O)c1cc(S(=O)(=O)N2CCc3ccccc32)cn1C)c1ccccc1,-10,-30%,-4%,0%,58%
C/C(=N/OCC(=O)NCCCCCCNC(=O)CO/N=C(/C)c1cccs1)c1cccs1,?,22µM*,0%,-18%,108%
c1ccc(Cn2nnc3c(N4CCN(Cc5ccc6c(c5)OCO6)CC4)ncnc32)cc1,-22,7.1µM*,0%,?,57%
CCN(C(=O)c1cc(S(=O)(=O)N2CCOCC2)cn1C)c1ccc(OC)cc1,-67*,/,22%,-17%,/
CC(=O)C[C@@H]1SC[C@H](c2ccccc2)N1S(=O)(=O)c1ccc(C)cc1,27,/,/,0%,/
CCn1ncc(/C=N\NC(=O)c2ccc3c(c2)c(C)c(C)n3Cc2ccccc2)c1C,-26,-28%,?,?,89%
CCOC(=O)C1CCCCN1C(=O)c1cnn(-c2nccc(-c3cc(C)sc3C)n2)c1C1CC1 (stereo not drawn),/,/,/,18%,/
CC(C)c1ccc(NC(=O)c2ccc(NS(C)(=O)=O)cc2)cc1,-5,6.3µM*,2%,-6%,-29%
Cc1ccc(NC(=O)CCN2C(=O)C3C4CCC(C4)C3C2=O)cc1Cl (stereo not drawn),-11,2%,-14%,3%,38%
CCOC(=O)c1c(C)c(-c2ccccc2)n(CC(=O)NC(CC)Cc2ccccc2)c1C (stereo not drawn),13,/,17%,-19%,/
CN1CCN(Cc2c(O)ccc3cc(Br)ccc23)CC1,-69*,-12%,-12%,0%,-13%
CCCn1c(/N=C/c2ccccc2O)nc2ccccc21,4,11%,4%,-2%,-12%
COc1ccc(/C=N/NC(=O)c2ccc3c(c2)OCCO3)cc1[N+](=O)[O-],-22,-8%,0%,-5%,-19%
NC(=S)c1ccc[n+]([O-])c1,33,24%,/,-5%,/
COc1ccccc1Nc1nc(NCC(C)C)nc(N)c1[N+](=O)[O-],-85*,?,-1%,?,-18%
SMILES,HCMV inh,HCV inhibitor,AmpC detergent,FMDV inh,AmpC inh no detg
N#C/C(=C\c1ccc(-c2nc3ccccc3s2)o1)C(N)=O,68,1%,2%,58%,-6%
Cc1nc(C)c(C(=O)NCCC(c2ccccc2)c2ccccc2)o1,?,10µM*,7%,?,33%
COc1cc2c3c(cccc3c1)C(=O)N(CCN1CCCC1)C2=O,-98*,/,/,0%,/
CNC(=O)CSc1nc2cc(S(=O)(=O)Nc3ccccc3OC)ccc2o1,-25,15%,-1%,4%,24%
COc1cc(CNC2CCCC2)cc(Cl)c1OCc1ccc(F)cc1,34,1.3µM*,4%,-27%,33%
Cc1ccc(C(=O)CSc2nc3ccccc3o2)cc1,-61*,-26%,0%,/,-25%
CCOc1cccc(C(=O)Nc2ccccc2C(=O)N2CCOCC2)c1,-97*,/,-11%,-10%,-14%
c1ccc(NCc2nnc3n2CCCCC3)cc1,40,-5%,-1%,/,-12%
Cc1ccc(NC(=O)CSc2ncnc3ccccc23)cc1S(=O)(=O)N1CCCCC1,-17,?,-14%,16µM*,-9%
Cc1ccc(CCN2CCN=C2Nc2ccccc2)cc1,-3,-5%,-11%,-10%,-10%
COc1ccccc1NC(=O)c1c([N+](=O)[O-])c(C(C)(C)C)nn1C,-68*,5%,-5%,-24%,26%
COc1cc(C)c(NC(=O)c2cccc(S(=O)(=O)N3CCCC3)c2)cc1OC,-10,?,/,2%,0%
O=C(NCc1ccccc1)Nc1cccn(Cc2ccccc2Cl)c1=O,?,13µM*,-5%,?,-41%
CN(C(=S)NC(=O)Cc1ccccc1)c1ccccc1,-67*,10%,2%,44%,-4%
CC(=O)Nc1ccc(/C=C(\C#N)C(N)=O)cc1,-7,6%,7%,15%,-11%
COc1ccc(N2CCN(C(c3cc(OC)ccc3OC)c3nnnn3Cc3ccco3)CC2)cc1 (stereo not drawn),-33,12%,-1%,22%,58%
O=C(O)c1cc2c(N3CCC(Cc4ccccc4)CC3)ncnc2s1,-27,12%,?,-20%,-23%
COc1ccc(NS(=O)(=O)c2cccc(C(=O)N3CCC3)c2)cc1,-15,?,?,16%,-11%
COc1ccccc1NC(=O)CN1CCN(CC(=O)Nc2ccc(S(N)(=O)=O)cc2)CC1,-64*,-25%,-4%,?,-10%
NC(=O)CCn1c(C(=O)c2ccc(Cl)cc2)c2ccccc2[n+]1[O-],-88*,11%,-11%,2%,-5%
COc1cccc(C(=O)N/N=C(/CCC(=O)O)c2ccccc2)c1,7,1%,?,-12%,-27%

# Source: PubChem BioAssay (National Center for Advancing Translational Sciences (NCATS))
